According to article PMC5540273 (PLoS ONE, 2017):

Columns and labels:
Conditions in all cases: concentration: 1 μM, replicates: in singlicate; n = 1
[1] = system: MAP4K4
[2] = system: MAP4K5
[3] = system: MAPKAPK2
[4] = system: MAPKAPK5
[5] = system: MARK1
[6] = system: MARK2
[7] = system: MARK3
[8] = system: MARK4
[9] = system: MAST1
[10] = system: T1, MEK1
T1 construct: gene MAP2K1

[11] = system: T2, MEK2
T2 construct: gene MAP2K2

[12] = system: T3, MEK3
T3 construct: gene MAP2K3

[13] = system: T4, MEK4
T4 construct: gene MAP2K4

[14] = system: T5, MEK5
T5 construct: gene MAP2K5

[15] = system: T6, MEK6
T6 construct: gene MAP2K6

[16] = system: MELK
[17] = system: MERTK
[18] = system: MET
[19] = system: T7, MINK
T7 construct: gene MINK1

[20] = system: MKK7
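Also: KINOMEscan kinase panel screen.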

Row | Structure (SMILES) | %Inh [1] [%] | %Inh [2] [%] | %Inh [3] [%] | %Inh [4] [%] | %Inh [5] [%] | %Inh [6] [%] | %Inh [7] [%] | %Inh [8] [%] | %Inh [9] [%] | %Inh [10] [%] | %Inh [11] [%] | %Inh [12] [%] | %Inh [13] [%] | %Inh [14] [%] | %Inh [15] [%] | %Inh [16] [%] | %Inh [17] [%] | %Inh [18] [%] | %Inh [19] [%] | %Inh [20] [%]
1 | O=S(=O)(c1ccc(-c2ccnc3[nH]ccc23)cc1)N1CCCC1 [GSK846226] | 0 | 0 | 0 | 0 | 0 | 8 | 0 | 0 | 0 | 24 | 22 | 0 | 18 | 14 | 21 | 7 | 16 | 0 | 0 | 0
2 | Cn1ccc2ncnc(Oc3cccc(C(=O)Nc4ccccc4)c3)c21 | 8 | 0 | 0 | 12 | 13 | 0 | 0 | 6 | 35 | 1 | 23 | 19 | 30 | 14 | 0 | 9 | 0 | 8 | 12 | 21
3 | O=c1cc(N2CCOCC2)nc2n(Cc3cccc(Cl)c3Cl)ccn12 [GSK2286295] | 4 | 0 | 5 | 0 | 0 | 0 | 0 | 0 | 0 | 0 | 0 | 0 | 6 | 13 | 0 | 0 | 29 | 0 | 6 | 0
4 | Cl.NC(=O)c1cccc(Nc2nccc(Nc3ccc(Oc4cccc(Cl)c4)c(Cl)c3)n2)c1 [GW659008] | 18 | 33 | 8 | 0 | 13 | 0 | 0 | 24 | 5 | 0 | 14 | 0 | 22 | 99.7 | 0 | 0 | 33 | 37 | 0 | 0
5 | Fc1cc(Cl)ccc1Nc1ccnc2cc(-c3ccc(CN4CCCCC4)o3)ccc12 [GW560116] | 0 | 0 | 0 | 0 | 0 | 0 | 0 | 0 | 43 | 4 | 100 | 0 | 32 | 83 | 2 | 9 | 0 | 0 | 19 | 0
6 | COC(=O)c1c(-c2ccccc2)c2cc(C(=O)O)ccc2c(=O)n1Cc1ccccc1 | 0 | 7 | 3 | 0 | 0 | 3 | 0 | 0 | 0 | 0 | 10 | 7 | 0 | 4 | 0 | 0 | 0 | 0 | 0 | 0
7 | Cn1cncc1-c1ccc2ncnc(Nc3ccc(OCc4ccccc4)cc3)c2c1 [GW320571] | 25 | 21 | 21 | 0 | 0 | 0 | 0 | 2 | 0 | 11 | 0 | 0 | 35 | 93.7 | 0 | 15 | 2 | 11 | 0 | 15
8 | Cc1cc(NCC(c2ccccc2)c2ccccc2)nc(NCc2ccc(C(F)(F)F)cc2)n1 [GW497681] | 0 | 0 | 0 | 0 | 0 | 0 | 0 | 0 | 0 | 0 | 0 | 0 | 10 | 1 | 0 | 0 | 7 | 13 | 0 | 0
9 | O=C(Nc1n[nH]c2nc(-c3nccs3)c(Br)cc12)C1CCCC1 [SB-742609] | 2 | 4 | 22 | 0 | 0 | 0 | 0 | 0 | 0 | 0 | 0 | 0 | 30 | 39 | 0 | 0 | 44 | 5 | 0 | 0
10 | O=C(Nc1n[nH]c2cc(-c3cccc(F)c3F)ccc12)C1CC1 [SB-733894] | 32 | 0 | 0 | 0 | 27 | 25 | 0 | 7 | 18 | 1 | 11 | 15 | 1 | 45 | 20 | 0 | 0 | 0 | 58 | 0
